# DT40 TDP1 CPT: growth inhibition of DT40 Tdp1-/-;hTDP1 cells with camptothecin (screen for TDP1 inhibitors); actives 12% (n = 420,000); chicken DT40 Tdp1-/-;hTDP1 cells + 20 nM CPT, ATP luminescence, 48 h; Potency, µM (series often up to 46.2 µM), for inactives: top-dose activity change, negative = growth inhibition, hits mostly inhibitors; further: potency means the concentration at half of the fitted maximal effect; on the % scale 0 is the no-effect control and ±100 the full control effect; nearly all actives have a fitted effect of over 55% in size
#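 Chicken DT40 Tdp1-/- cells stably complemented with human TDP1 were seeded at 400 cells/well in medium containing 20 nM camptothecin, exposed to pin-transferred compounds, and grown at 37 °C for at least 48 hr. Viability was read as ATP luminescence.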
# ClpP mod: qHTS Assay for Activators of ClpP | actives 1.9% (n = 340,000) | purified B. subtilis ClpP, FRET peptide cleavage, 20 min | Potency, µM (doses to about 57.5 µM), for the others: top-dose activity change, negative = active | ATP-dependent Clp protease proteolytic subunit (Bacillus subtilis (strain 168)), P80244; active means well fitted falling curve with a large enough effect; inconclusive means small, poorly fitted or top-dose-only effect; inactive means no such curve, though single readings can be large or run the other way; further: potency means the concentration at half of the fitted maximal effect; the source files actives as falling curves though it sought activators and does not explain the sign; nearly all actives have a fitted effect of over 65% in size
# Target sequence (P80244 whole entry, looked up): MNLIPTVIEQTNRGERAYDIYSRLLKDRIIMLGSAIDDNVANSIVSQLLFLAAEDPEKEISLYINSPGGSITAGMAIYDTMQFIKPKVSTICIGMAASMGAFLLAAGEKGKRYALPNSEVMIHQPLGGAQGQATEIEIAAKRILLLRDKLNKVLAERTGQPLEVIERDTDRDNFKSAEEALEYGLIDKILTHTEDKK
#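 FRET quenching reversal measured ClpP activation: 10 microg/mL B. subtilis ClpP at pH 8 with the FRET-FV decapeptide, read at 430 nm after 320 nm excitation. The 20-min minus 0-min signal was scaled between DMSO/no-enzyme wells and ADEP (5.8 microM final).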
# IL1B secr inh: inhibitors of inflammasome signaling (IL-1 beta secretion); AID 743279; THP-1 LPS/ATP IL-1B secretion, AlphaLISA, 16 h; active compounds read low; actives 4.7% (n = 360,000); activity change, % at 57.5 µM; in the data active means activity change below about -50%; inconclusive means mostly about -30% to -49%; further: on the % scale 0 is the no-effect control and ±100 the full control effect
#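 THP-1 cells pretreated 1 hr with compounds (up to 57.5 uM final), then stimulated with LPS (250 ng/mL final) plus ATP (1.25 mM final); secreted IL-1B measured by AlphaLISA after 16 hr, decreased signal indicating inhibition.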
# DT40 TDP1 no CPT: qHTS for Inhibitors of human tyrosyl-DNA phosphodiesterase 1 (TDP1): qHTS in cells in absence of CPT; Potency, µM (series often up to 46.2 µM), inactives show top-dose activity change, negative = growth inhibition, most hits filed as inhibitors; DT40 Tdp1-/- hTDP1 cells, no CPT, ATP luminescence, 48 h; AID 686978, 2013; actives 15% (n = 420,000); further: potency means the concentration at half of the fitted maximal effect; on the % scale 0 is the no-effect control and ±100 the full control effect; nearly all actives have a fitted effect of over 55% in size
#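 A cellular qHTS used chicken DT40 cells lacking endogenous Tdp1 but carrying stably transfected human TDP1. Compounds were applied without camptothecin, and cell growth kinetics were judged by ATP-dependent luminescence after ≥48 hr.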
# DRD3 antagonist: blocks the human D3 dopamine receptor; actives 2.5% (n = 360,000); P35462; max response, negative = inhibition, %; D3R cells, DiscoveRx beta-arrestin luminescence, antagonist mode; active compounds read low; AID 652054; in the data active means max response below about -50%; inconclusive means no clear call, values can overlap the other calls; further: on the % scale 0 is the no-effect control and ±100 the full control effect
# Target sequence (P35462 whole entry, looked up): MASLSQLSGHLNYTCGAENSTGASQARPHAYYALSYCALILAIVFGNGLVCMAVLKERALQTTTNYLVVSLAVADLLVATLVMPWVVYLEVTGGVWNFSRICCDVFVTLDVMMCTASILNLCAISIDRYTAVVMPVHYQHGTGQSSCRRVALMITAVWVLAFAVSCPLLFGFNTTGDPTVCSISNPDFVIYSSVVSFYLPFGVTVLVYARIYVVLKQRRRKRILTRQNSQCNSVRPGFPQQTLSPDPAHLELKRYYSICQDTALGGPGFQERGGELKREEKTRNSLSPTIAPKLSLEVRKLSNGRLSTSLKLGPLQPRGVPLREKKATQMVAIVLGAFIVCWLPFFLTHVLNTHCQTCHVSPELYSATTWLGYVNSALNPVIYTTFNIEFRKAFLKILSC
#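 Cells expressing the human receptor were seeded at 1500 cells/well, incubated overnight at 37 degrees C in 5% CO2, then exposed to library compounds with dopamine controls for 90 minutes at 37 degrees C before luminescent detection.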
# DRD3 agonist: activates the human D3 dopamine receptor. D3R DiscoveRx beta-arrestin cells, luminescence, 90 min. AID 652048. P35462. max activation, %. actives 0.58% (n = 410,000); in the data active means max activation above about 30%; further: 0% is about no effect
#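 Agonist mode: compounds and dopamine controls were applied to plated cells for 90 min at 37 degrees C after an overnight attachment at 1500 cells/well. Luminescent read-out followed 30 - 60 minutes at room temperature with DiscoveRx detection reagent.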
# Starred values were filed as active, the others as inactive; ? = inconclusive; · = no result shown; [ ] = remark or other dose. Shown are actives, neighbours in structure and some others; about 21% of the full set was active somewhere. Unless noted, the call rests on the fitted dose curve; in most records, active means well fitted inhibition curve with a large enough effect; inconclusive means small, poorly fitted or top-dose-only effect; inactive means flat fitted curve, though single readings scatter.
SMILES,DT40 TDP1 CPT,ClpP mod,IL1B secr inh,DT40 TDP1 no CPT,DRD3 antagonist,DRD3 agonist
CCOC(=O)C1C(c2ccc3c(c2)OCO3)NC(=O)NC1(O)C(F)(F)F (configuration not stated),9.2µM*,-6%,0,13µM*,9,2
COc1ccc(SC[C@H](CC(C)C)N2CCN(CCc3ccccc3)CCC2=O)cc1,15µM*,-1%,-1,18µM*,-17,-45
COc1ccc(NC(=O)CN(C)C(=O)c2sc3cc(Cl)ccc3c2Cl)cc1,-17%,28µM*,-1,?,3,3
COc1cc(/C=C/c2nc3ccccc3c(=O)[nH]2)ccc1OC(F)F,-7%,25%,?,-3%,5,3
CC1CCC(NC(=O)CCS(=O)(=O)c2ccc3c(c2)CC(C)N3C(=O)C2CC2)CC1 (configuration not stated),?,0%,0,-26%,16,-5
Cn1c(-c2ccc(F)cc2)cnc1NCc1ccccc1F,-28%,-3%,-7,23µM*,11,-12
O=S(=O)(/N=C(/Sc1ccccc1)c1ccccc1)c1ccc(Cl)cc1,?,-5%,·,16µM*,·,·
CC(C)CNC(=O)c1cccc2c(-c3ccc(F)c(F)c3)coc12,?,-4%,-14,?,-15,2
O=C(Nc1nc2ccccc2[nH]1)c1cccc([N+](=O)[O-])c1,-3%,·,-4,?,-8,0
CCC1(C2CCN(C(=O)c3cc(F)ccc3F)CC2)NC(=O)N(CCc2scnc2C)C1=O (configuration not stated),9%[9.04 µM],·,·,-7%,·,·
CCN(C(=O)c1cn(CC(C)C)c(=O)c2cc(OC)c(OC)cc12)c1cc(OC)ccc1OC,13µM*,0%,·,15µM*,·,-11
COc1ccc(CCC(=O)Nc2cc(S(=O)(=O)N3CCOCC3)ccc2OC(C)C)cc1,-4%,2%,-25,5%,-9,-1
N#Cc1c(C(F)(F)F)cc(-c2ccco2)nc1SCc1ccncc1,-7%,25µM*,-30,-25%,-2,-1
Nc1nnc(SCC(=O)NCCOc2ccccc2)s1,?,25µM*,14,-3%,0,1
O=C(COc1ccccc1)Nc1ccccc1C(=O)OCc1cc(=O)n2nc(C3CC3)sc2n1,-3%,-5%,·,?,·,5
Cc1ccc(-c2nnc(SCc3ccccc3)o2)cc1,-16%,-3%,·,-20%,·,-7
COc1cc2nc(N3CCCN(C)CC3)nc(NC3CCCCC3)c2cc1OC,7.9µM*,4%,·,8.9µM*,·,·
CCOC(=O)c1sc(NC(=O)CCN2CCCCCC2)c(C(=O)OCC)c1C,?,·,-99*,?,-30,-1
CN(c1ccc(OCC(=O)Nc2ccccc2C(=O)O)cc1)S(=O)(=O)c1ccc(Cl)cc1,-20%,-14%,3,-28%,14,21
CCOc1ccc(OCC)c(NC(=O)CN2CCN(c3cccc(C)c3)CC2)c1,23µM*,-6%,22,16µM*,?,6
COc1cccc(C(=O)Nn2c(-c3cccs3)nc3ccccc3c2=O)c1OC,-20%,·,25,?,-1,1
CN(C)S(=O)(=O)Nc1cccc(NC(=O)CC23CC4CC(CC(C4)C2)C3)c1,-26%,·,-73*,-24%,8,-4
CCOc1ccc(NC(=O)c2cnn3c2NC(c2cccc(OC)c2)=CC3c2ccccc2)cc1 (configuration not stated),21µM*,-2%,·,21µM*,·,11
NC(=O)c1c(NC(=O)c2ccncc2)sc2c1CCCCCC2,-12%,·,-11,?,6,3
COc1ccc(-n2nc(C)c3c(=O)c4c([nH]c32)CCCC4)cc1,?,-1%,0,-16%,2,-2
SMILES,DT40 TDP1 CPT,ClpP mod,IL1B secr inh,DT40 TDP1 no CPT,DRD3 antagonist,DRD3 agonist
C=CCN1CC[C@@H](O)C(=C)S1(=O)=O,-10%,0%,·,-14%,·,·
COc1cc(Nc2ccc(S(=O)(=O)N3CCN(C)CC3)cc2[N+](=O)[O-])cc(OC)c1,?,·,-29,?,-13,-13
CCOc1ccc(CC(=O)Nc2c(C(=O)c3ccccc3)oc3ccc(OC)cc23)cc1OCC,-18%,-2%,·,-7%,·,3
O=C(CSc1nccc2ccccc12)N1CCN(Cc2ccc3c(c2)OCO3)CC1,?,·,-81*,?,3,-7
COC(=O)c1c(-c2ccccc2)csc1N,-21%,-1%,-14,?,0,1
COc1cc(NC(=O)C2CCCCC2)c(OC)cc1NC(=O)c1ccco1,-26%,-2%,0,?,24,0
O=C(CN(Cc1ccc(F)cc1)S(=O)(=O)c1ccccc1)N1CCCCC1,?,1%,-11,16µM*,28,0
CCC(C)c1ccc(O)c(NC(=S)NC(=O)c2cccs2)c1 (configuration not stated),13µM*,1%,2,23µM*,-25,-34
Cn1ncc([N+](=O)[O-])c1C(=O)n1nnc2ccccc21,-26%,-1%,14,6%,6,-1
Cc1ccc2ccccc2c1C(O)c1ncc(-c2cccc(C(F)(F)F)c2)[nH]1 (configuration not stated),-25%,-3%,32,?,-9,6
O=C(NCC(=O)N1CCN(Cc2ccccc2)CC1)c1cccs1,-6%,-3%,-1,4%,8,0
Cc1ccc(/C=C/S(=O)(=O)NCC(=O)OCC(=O)N2CC(=O)Nc3ccccc32)cc1,2%,-3%,41,11%,1,4
Cc1cccc(N2CCN(C(=O)CCCn3c(=O)[nH]c4ccsc4c3=O)CC2C)c1 (configuration not stated),-14%,·,-20,26µM*,83,9
CCc1ccc(CN2CCC(n3nccc3NC(=O)C3CCCC3)CC2)cc1,?,28µM*,-4,?,1,-31
Cc1cc(C)n(-c2nc(C)nc(NCc3ccccc3)n2)n1,26µM*,5%,15,18µM*,-1,-17
Cc1ccc(-n2c(SCC(=O)Nc3cc(S(=O)(=O)N4CCOCC4)ccc3Cl)nc3ccccc3c2=O)cc1,-25%,-3%,7,-6%,-9,-1
COCCn1c(SCC(=O)N2CCCCC2)nc2c([nH]c3ccccc32)c1=O,-30%,4%,24,?,1,3
O=C(CN1C(=O)CCC1=O)Nc1ccc(Cc2ccc(NC(=O)CN3C(=O)CCC3=O)cc2)cc1,16%,1%,-69*,8%,6,7
